From PubChem BioAssay
The source made the active and inactive calls.

Assays:
Albumin (Bos taurus) = Albumin (Bos taurus) (UniProt P02769); assay: bovine serum albumin binders on microarray, profiling panel, artefact control for SMM control protein annotation, biochemical, small-molecule microarray, Alexa647 label, 635/667 nm fluorescence (AID 1118); conditions: BSA-A647 binding, fluorescence 635 nm, higher = more signal;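 note: score merges 667 nm emission intensity and signal-to-noise per printed compound spot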
Chain of Albumin (Bos taurus) (P02769 whole entry, looked up): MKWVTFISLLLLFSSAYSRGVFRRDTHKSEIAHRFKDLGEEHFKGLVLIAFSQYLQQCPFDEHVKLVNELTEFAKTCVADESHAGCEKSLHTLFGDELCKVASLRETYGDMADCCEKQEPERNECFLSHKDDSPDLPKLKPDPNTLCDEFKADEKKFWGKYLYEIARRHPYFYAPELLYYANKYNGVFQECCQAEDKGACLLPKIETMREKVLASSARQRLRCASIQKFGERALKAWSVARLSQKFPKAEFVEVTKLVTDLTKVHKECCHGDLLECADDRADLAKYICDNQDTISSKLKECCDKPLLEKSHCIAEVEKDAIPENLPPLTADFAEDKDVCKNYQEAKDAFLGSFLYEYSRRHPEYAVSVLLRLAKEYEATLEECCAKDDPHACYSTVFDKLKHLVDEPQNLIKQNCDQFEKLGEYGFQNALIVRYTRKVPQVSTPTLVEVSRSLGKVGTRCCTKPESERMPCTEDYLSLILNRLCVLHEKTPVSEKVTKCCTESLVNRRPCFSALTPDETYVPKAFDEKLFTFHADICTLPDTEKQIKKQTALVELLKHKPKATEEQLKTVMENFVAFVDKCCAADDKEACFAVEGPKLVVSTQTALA

[1] = small-molecule microarray binders of probe aXIP, primary screen, biochemical, NeuroSMM set, 635/667 nm fluorescence (AID 1119); conditions: higher = more signal, called active from +8 up or from −8 down;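 note: probe is the protein aXip251-270 applied at 1 µg/mL to compound-printed slides; binding of probe to printed compounds measured as 667 nm fluorescence plus signal to noise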
[2] = small-molecule binders of probe aNOTCH3, primary screen, biochemical, small-molecule microarray, 635/667 nm fluorescence (AID 1120); conditions: higher = more signal;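 note: probe is a biotin-tagged antibody raised against NOTCH3 rather than NOTCH3 protein; score merges spot fluorescence near 667 nm with spot signal to noise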
[3] = small-molecule binders of probe aNOTCH2, primary screen, biochemical, small-molecule microarray, 635/667 nm fluorescence (AID 1121); conditions: higher = more signal;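 note: score merges feature fluorescence read at 667 nm with its signal to noise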
[4] = target: Carbonic anhydrase 2 (Homo sapiens) (UniProt P00918); assay: CAII small-molecule binders, profiling panel, biochemical, small-molecule microarray, Alexa647-labelled CAII (AID 1122); conditions: CAII-A647 binding fluorescence, higher = more signal
[5] = COS7 lysate on small-molecule microarray, probe aHis, 635 nm (AID 1123); conditions: COS7 cell lysate, fluorescence, higher = more signal;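 note: z-score combines 667nm fluorescence intensity with signal-to-noise per printed compound spot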
[6] = compound binding in COS7 lysate, probe aLAP1, primary screen, cell lysate, small-molecule microarray (AID 1124); conditions: probe aLAP1, fluorescence, higher = more signal;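 note: lysate comes from COS7 cells expressing LAP1 and is applied at 0.3 µg/mL; score merges spot fluorescence near 667 nm with signal-to-noise over triplicate slides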
Sam68 (KHDRBS1) = assay: Sam68 small-molecule binders, primary screen, biochemical, small-molecule microarray, 635 nm fluorescence (AID 1125); conditions: small-molecule microarray binding, higher = more signal;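 note: score merges 667 nm channel intensity with signal to noise over triplicate slides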
[7] = system: Chordin-like protein 2 (CHRDL2); assay: CHRDL2 small-molecule binders, primary screen, biochemical, small-molecule microarray, 635 nm fluorescence (AID 1126); conditions: small-molecule microarray binding, fluorescence 635 nm; higher = more signal;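 note: printed compound slides probed with Chrdl2 protein at 4 µg/mL for 1 h at 4 C; score merges 667 nm emission intensity with signal to noise over three replicate slides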
[8] = target: Concanavalin-A (Canavalia ensiformis) (UniProt P02866); assay: ConA small-molecule binders, primary screen, artefact control for SMM control protein annotation, biochemical, small-molecule microarray, Alexa647 label, 635 nm (AID 1127); conditions: ConA-A647 binding fluorescence, higher = more signal;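 note: z combines 667 nm emission intensity with signal-to-noise across three replicate slides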
Chain of Concanavalin-A (Canavalia ensiformis) (P02866 whole entry, looked up): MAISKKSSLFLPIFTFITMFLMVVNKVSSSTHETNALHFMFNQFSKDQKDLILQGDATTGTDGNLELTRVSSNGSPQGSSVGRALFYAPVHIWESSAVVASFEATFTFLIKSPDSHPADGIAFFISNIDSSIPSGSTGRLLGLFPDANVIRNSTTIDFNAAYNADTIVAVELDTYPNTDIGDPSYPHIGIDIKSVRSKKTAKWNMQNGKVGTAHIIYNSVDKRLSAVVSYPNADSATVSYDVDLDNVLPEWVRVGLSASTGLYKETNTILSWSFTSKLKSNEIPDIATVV

[9] = anti-His antibody binders, primary screen, artefact control for SMM control protein annotation, biochemical, small-molecule microarray, 635 nm fluorescence (AID 1128); conditions: anti-His Alexa647 antibody binding, higher = more signal;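 note: score merges feature fluorescence with signal-to-noise for each printed compound spot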
[10] = system: Human papillomavirus type 1a E7 protein (residues 1-88); assay: HPV1a E7 small-molecule binders, primary screen, biochemical, small-molecule microarray, residues 1-88, 635 nm (AID 1129); conditions: small-molecule microarray binding, fluorescence 635 nm; higher = more signal
[11] = target: Focal adhesion kinase 1 (Homo sapiens) (UniProt Q05397); assay: small-molecule microarray binders of FAK, primary screen, biochemical, 635/667 nm fluorescence, BSA, DTT (AID 1130); conditions: PTK2 binding, 635 nm fluorescence, higher = more signal;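 note: composite of spot emission at 667 nm and signal to noise over triplicate slides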
Chain of Focal adhesion kinase 1 (Homo sapiens) (Q05397 whole entry, looked up): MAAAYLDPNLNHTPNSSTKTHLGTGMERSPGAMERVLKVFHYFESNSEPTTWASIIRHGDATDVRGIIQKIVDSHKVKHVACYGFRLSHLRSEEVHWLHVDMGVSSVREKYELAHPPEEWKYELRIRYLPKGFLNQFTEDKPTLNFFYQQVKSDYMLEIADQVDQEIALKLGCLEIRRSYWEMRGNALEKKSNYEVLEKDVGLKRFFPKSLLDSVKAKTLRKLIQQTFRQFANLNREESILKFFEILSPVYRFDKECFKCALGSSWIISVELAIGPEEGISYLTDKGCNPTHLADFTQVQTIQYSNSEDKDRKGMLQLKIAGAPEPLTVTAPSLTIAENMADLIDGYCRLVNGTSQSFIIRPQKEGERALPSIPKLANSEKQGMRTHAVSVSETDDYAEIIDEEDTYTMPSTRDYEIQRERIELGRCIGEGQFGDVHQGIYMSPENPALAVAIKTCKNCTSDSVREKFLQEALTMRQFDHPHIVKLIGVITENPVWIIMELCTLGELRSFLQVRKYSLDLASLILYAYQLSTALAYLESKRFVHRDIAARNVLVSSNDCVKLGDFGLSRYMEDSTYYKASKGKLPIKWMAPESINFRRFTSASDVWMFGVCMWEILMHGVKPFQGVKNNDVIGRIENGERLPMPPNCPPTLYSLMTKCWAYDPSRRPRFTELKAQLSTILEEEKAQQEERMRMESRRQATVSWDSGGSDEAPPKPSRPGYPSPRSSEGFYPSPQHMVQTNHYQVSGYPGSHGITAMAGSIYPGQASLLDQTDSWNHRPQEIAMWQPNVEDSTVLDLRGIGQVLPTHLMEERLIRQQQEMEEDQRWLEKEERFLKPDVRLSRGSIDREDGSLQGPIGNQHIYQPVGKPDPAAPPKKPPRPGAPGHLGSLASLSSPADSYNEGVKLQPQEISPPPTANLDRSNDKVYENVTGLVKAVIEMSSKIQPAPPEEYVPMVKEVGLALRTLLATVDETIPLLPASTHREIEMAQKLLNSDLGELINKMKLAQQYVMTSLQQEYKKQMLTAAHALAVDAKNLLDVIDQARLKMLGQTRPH

[12] = system: Fibrinogen (Alexa647-labelled); assay: fibrinogen binders on compound microarrays, profiling panel, artefact control for SMM control-protein annotation, biochemical, small-molecule microarray, 635/667 nm fluorescence (AID 1131); conditions: fibrinogen-A647 binding fluorescence, higher = more signal;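 note: z-score merges 667 nm fluorescence with per-spot signal-to-noise over triplicate slides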
[13] = target: Follistatin (Homo sapiens) (UniProt P19883); assay: follistatin binders on small-molecule microarrays, primary screen, biochemical, small-molecule microarray, 635/667 nm fluorescence (AID 1132); conditions: FST binding, 635 nm fluorescence, higher = more signal
Chain of Follistatin (Homo sapiens) (P19883 whole entry, looked up): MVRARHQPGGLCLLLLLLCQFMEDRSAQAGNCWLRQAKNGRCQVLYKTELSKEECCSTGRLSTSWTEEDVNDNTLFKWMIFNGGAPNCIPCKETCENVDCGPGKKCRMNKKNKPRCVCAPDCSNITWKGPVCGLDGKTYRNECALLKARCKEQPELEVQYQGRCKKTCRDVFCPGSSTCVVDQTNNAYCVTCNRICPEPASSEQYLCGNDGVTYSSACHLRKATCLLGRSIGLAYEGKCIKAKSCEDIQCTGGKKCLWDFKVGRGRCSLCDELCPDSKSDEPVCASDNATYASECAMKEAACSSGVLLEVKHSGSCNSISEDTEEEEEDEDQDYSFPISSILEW

[14] = target: Fibroblast growth factor 2 (Homo sapiens) (UniProt P09038); assay: FGF2 binders on small-molecule microarrays, primary screen, biochemical, small-molecule microarray, 635/667 nm fluorescence (AID 1133); conditions: small-molecule microarray binding, FGF2, fluorescence 635/667; higher = more signal
Chain of Fibroblast growth factor 2 (Homo sapiens) (P09038 whole entry, looked up): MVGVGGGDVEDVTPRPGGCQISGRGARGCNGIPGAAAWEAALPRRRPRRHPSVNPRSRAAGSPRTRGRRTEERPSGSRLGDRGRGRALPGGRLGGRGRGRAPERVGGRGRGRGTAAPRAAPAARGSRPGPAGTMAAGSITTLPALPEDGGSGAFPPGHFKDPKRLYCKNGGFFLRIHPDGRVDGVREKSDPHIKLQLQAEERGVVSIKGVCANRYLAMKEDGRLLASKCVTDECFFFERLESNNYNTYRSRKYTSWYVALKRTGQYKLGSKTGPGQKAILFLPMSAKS

[15] = mitochondrial membrane potential change in A549 cells, profiling panel, cell-based, JC-1 fluorescence, basal, 24 h, 100 nL (AID 1138); conditions: higher = more signal;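 note: A549 lung adenocarcinoma cells under basal conditions with no added stimulus; test concentration not given here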
Lefty1 = Lefty1 binders on small-molecule microarrays, primary screen, biochemical, small-molecule microarray, 635/667 nm fluorescence (AID 1139); conditions: small-molecule microarray binding, fluorescence 635/667; higher = more signal
[16] = system: wheat germ agglutinin (Triticum aestivum), Alexa647-labelled; assay: wheat germ agglutinin binders on compound microarrays, profiling panel, artefact control for SMM control-protein annotation, biochemical, small-molecule microarray, 635/667 nm fluorescence (AID 1140); conditions: WGA-A647 binding, 635 nm fluorescence, higher = more signal;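 note: score merges 667 nm feature emission with signal to noise over triplicate slides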
[17] = target: Luciferin 4-monooxygenase (Photinus pyralis) (UniProt P08659); assay: firefly luciferase enzyme inhibitors, primary screen, biochemical, luminescence, purified enzyme, 2006 set (AID 1141); conditions: SteadyGlo luminescence, 30 min, higher = more signal, called active from +8 up or from −8 down;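 note: cell-free assay with purified firefly luciferase at 100 ng per well in PBS; test concentration not given here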
Chain of Luciferin 4-monooxygenase (Photinus pyralis) (P08659 whole entry, looked up): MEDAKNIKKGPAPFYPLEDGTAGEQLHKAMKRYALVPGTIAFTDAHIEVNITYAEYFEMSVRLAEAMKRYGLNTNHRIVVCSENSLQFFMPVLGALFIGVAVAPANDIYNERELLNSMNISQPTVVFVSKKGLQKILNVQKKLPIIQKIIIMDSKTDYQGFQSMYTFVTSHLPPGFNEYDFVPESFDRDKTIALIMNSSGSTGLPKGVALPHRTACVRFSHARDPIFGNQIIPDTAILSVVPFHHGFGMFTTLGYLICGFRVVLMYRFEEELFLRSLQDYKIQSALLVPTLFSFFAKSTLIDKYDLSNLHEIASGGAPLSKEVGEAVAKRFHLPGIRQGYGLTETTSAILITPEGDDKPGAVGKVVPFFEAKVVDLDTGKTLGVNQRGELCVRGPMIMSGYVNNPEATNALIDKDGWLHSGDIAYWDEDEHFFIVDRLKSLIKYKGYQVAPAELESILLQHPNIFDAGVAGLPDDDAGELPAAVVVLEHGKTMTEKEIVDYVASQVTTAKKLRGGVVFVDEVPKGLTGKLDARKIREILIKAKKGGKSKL

SMILES | composite z-score (Albumin (Bos taurus)) | composite Z-score [1] | composite z-score [2] | composite z-score [3] | composite z-score [4] | composite z-score [5] | composite z-score [6] | composite z-score (Sam68 (KHDRBS1)) | composite z-score [7] | composite z-score [8] | composite z-score [9] | composite z-score [10] | composite z-score [11] | composite z-score [12] | composite z-score [13] | composite z-score [14] | z-score [15] | composite z-score (Lefty1) | composite z-score [16] | z-score [17]
CC(C)C(=O)N[C@H]1CCCN1C(=O)C=Cc1ccccc1 | 0.564 | -0.087 (inactive) | 0.276 | 0.0062 | 0.267 | 0.253 | 0.0905 | 0.752 | 0.242 | 0.163 | 0.508 | 0.899 | 0.225 | -0.198 | 0.438 | 0.54 | -0.509 | 1.13 | -0.441 | -0.0726 (inactive)
C=CC[C@@H]1C=C[C@H](Oc2ccc(C)cc2)[C@@H](COC(=O)NCc2cccc3ccccc23)O1 | 0.427 | 0.339 (inactive) | -0.0328 | -0.127 | 0.023 | 0.502 | -0.106 | -0.256 | 0.338 | -0.749 | 1.21 | 0.703 | 0.433 | 0.216 | 0.285 | 0.07 | 1.34 | 0.574 | 0.115 | -0.0167 (inactive)
CO[C@H]1C[C@@H]2C[C@H](O)CC(CC(=O)O[C@@H](C=CCC(C)C)C[C@@H]3CC[C@H](C)[C@@H](C1)O3)O2 | 0.603 | -0.349 (inactive) | 0.0824 | -0.193 | 0.276 | 1.12 | -0.0223 | 1.3 | 0.629 | 0.389 | 0.583 | 0.959 | 0.122 | 0.707 | 0.719 | 0.361 | -0.589 | 0.749 | 0.0954 | -0.0042 (inactive)
CC1(C)O[C@H]2OC([C@H](O)CON3C(=O)c4ccccc4C3=O)[C@H](O)[C@H]2O1 (stereo not given in full) | 0.107 | -0.282 (inactive) | -0.135 | 0.117 | 0.341 | -0.378 | -0.0948 | 0.29 | 0.0988 | -0.371 | 0.547 | -0.103 | 0.433 | 0.12 | 0.0275 | 0.495 | -0.487 | 0.291 | 0.561 | -0.317 (inactive)
CC(CCN1CCCc2nc(C)c(C)cc21)=NO[C@H](C)c1cn([C@@H]2COC[C@H]2O)nn1 | -0.392 | 0.37 (inactive) | 0.106 | -0.0741 | 0.25 | -0.205 | 0.58 | 1.32 | 0.854 | 0.351 | 0.652 | 0.793 | 1.19 | 0.704 | 0.622 | 0.743 | -0.0769 | 0.764 | 0.205 | 0.711 (inactive)
CC(C)(C)N1C(=O)[C@H]2[C@H]3[C@H](O)[C@H](O)CC(=NNC(=O)OCc4ccccc4)[C@H]3CC[C@H]2C1=O | -0.316 | 0.175 (inactive) | -0.0071 | -0.075 | 0.158 | 0.447 | -0.0026 | 1.1 | 0.303 | 0.275 | 0.758 | 0.848 | 0.0507 | 1.03 | 0.963 | 0.491 | -1.08 | 1.43 | 0.525 | 0.944 (inactive)
CC(C)[C@@H](OCc1ccccc1)[C@H](C)C=NOC[C@@H](O)[C@H]1O[C@@H]2OC(C)(C)O[C@@H]2[C@H]1O | 0.0762 | 0.528 (inactive) | -0.0014 | -0.147 | -0.0043 | 0.223 | 0.614 | 0.574 | 0.314 | 1.07 | 2.33 | 0.387 | 0.137 | 0.941 | 0.214 | 0.635 | -0.958 | 0.768 | 0.234 | -0.587 (inactive)
COC(=O)[C@@H]1CC[C@H](C)[C@@H](c2ccc(C)cc2)N1C(=O)c1ccc(C=NOC[C@@H](O)[C@H]2O[C@@H]3OC(C)(C)O[C@@H]3[C@H]2O)cc1 | 0.333 | -0.187 (inactive) | -0.0014 | -0.128 | 0.368 | 0.424 | 0.228 | 1.02 | 0.402 | 0.736 | 0.266 | 1.03 | 0.158 | 0.953 | 0.49 | 0.63 | -1.78 | 0.367 | 0.506 | -0.297 (inactive)
CC(C)CON=C1[C@H]2CCn3c(=O)n(C)c(=O)n3[C@H]2[C@H](O)[C@@H]2O[C@H]12 | -0.0213 | -0.483 (inactive) | 0.236 | -0.139 | -0.148 | -0.818 | 0.854 | 0.471 | 0.783 | 0.328 | 0.457 | 0.398 | 0.0335 | 0.413 | 0.581 | 0.411 | 0.563 | 1.02 | 0.324 | -0.571 (inactive)
CO[C@H]1COC(=O)CCC[C@H](C)[C@H](OC)COC(=O)CC=C[C@@H]1C | -0.235 | -0.348 (inactive) | -0.189 | -0.118 | -0.515 | -1.17 | -0.219 | -0.219 | 1.15 | -0.362 | 1.03 | -0.676 | -0.0022 | -1.52 | 1.1 | 1.13 | -0.904 | 0.987 | -0.0108 | -0.981 (inactive)
CCc1cc2c(nc1CC)CCN(CCC(C)=NOC[C@@H](C)[C@H](OCc1ccccc1)C(C)C)C2 | 0.742 | 0.551 (inactive) | -0.443 | -0.135 | -0.25 | -0.171 | -0.383 | -0.16 | -1.05 | -1.12 | 2.64 | -0.684 | -0.846 | -1.69 | -0.862 | -1.39 | 0.874 | -0.465 | -0.323 | -1.77 (inactive)
